Reference: PubChem BioAssay AID2417 (National Center for Advancing Translational Sciences (NCATS), 2010)
Out of some 140,000 compounds screened, about 4,300 (3.1%) were called active. Roughly 21% stayed inconclusive and do not appear here. For the sample, actives were picked, then their nearest neighbours and some compounds at random. Unmarked numbers belong to inactive results.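 How the source made its calls: active means readout at or below -70, meaning at least 70% loss of cells showing the perinucleolar compartment, a nuclear body marking cancer cells; inconclusive means readout between -30 and a set limit; inactive means the rest.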

Assay: High Content Assay for Compounds that inhibit the Assembly of the Perinucleolar Compartment;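 further: plate controls were DMSO wells for no effect and camptothecin positive control wells for full effect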
Details: PC3M PTB-GFP, PNC prevalence imaging, 16 h; at 10 µM; hits give low values
Outline: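 Read-out is percentage of cells bearing a perinucleolar compartment, from automated 20x imaging of fixed, Hoechst-stained PC3M PTB-GFP cells. Cells were seeded 4 h, then exposed 16 h to compound (23 nl of library stock) in duplicate plates.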

Going from CN1/C(=C\C(=O)c2cccnc2Cl)C(C)(C)c2ccccc21 to CC(=O)N1c2ccccc2N(Cc2ccc([N+](=O)[O-])cc2)C(=O)C1(C)C, the activity change (PNC), negative = inhibition falls from 78% to 13.5%.

Going from CCC1C=C(c2ccccc2)C=CN=C1N(CC)CC (configuration not stated) to CCCCN(CC)C(=O)c1ccccc1Oc1ccccc1, the activity change (PNC), negative = inhibition rises from -9.28% to 6.14%.

First: O=C(NC1CC1)c1ccc2c(c1)NC(=O)c1ccccc1S2
Second: CCOc1ccc(C(=O)NC2CCN(C(=O)Nc3ccccc3OC)CC2)cc1
The activity change (PNC), negative = inhibition of the first is lower: 14.7% for the first, 37.5% for the second.

Compared with CCn1cc(CNC(=O)c2cc([N+](=O)[O-])c(C)c([N+](=O)[O-])c2)cn1, Cc1ccc(Nc2cc(C)nc3c(C)ccc([N+](=O)[O-])c23)cc1 is higher in activity change (PNC), negative = inhibition: 4.07% for the first, 23% for the second.

Going from CCN(CC)CCn1c(/N=C/c2cc(Br)ccc2O)nc2ccccc21 to O=C(Cc1ccccc1)NNC1CC(=O)N(c2ccc(Br)cc2)C1=O (configuration not stated), the activity change (PNC), negative = inhibition falls from 21.6% to 6.12%.

First: O=C(COC(=O)/C=C/c1ccc(S(=O)(=O)N2CCCCCC2)cc1)NCc1ccccc1Cl
Second: CC1CCCN(S(=O)(=O)c2ccc(N(C(=O)c3cnccn3)C(C(=O)NC3CCCCC3)c3cccs3)cc2)C1 (configuration not stated)
The activity change (PNC), negative = inhibition of the first is lower: 0.0752% for the first, 13.4% for the second.

Going from Nc1nc(NCCCN2CCOCC2)nc(Nc2ccccc2)c1[N+](=O)[O-] to Cn1ncc2c(NNC(=O)Cc3cccc4ccccc34)ncnc21, the activity change (PNC), negative = inhibition rises from -16.9% to -13.1%.

Going from O=C(CC1NCCNC1=O)Nc1cc(Cl)cc(Cl)c1 (configuration not stated) to O=C(COc1ccc2oc3c(c2c1)CCCC3)Nc1ccccn1, the activity change (PNC), negative = inhibition falls from 29.9% to -26.2%.

Compared with CCc1ccc(Oc2coc3cc(OC(=O)c4cc5ccccc5oc4=O)ccc3c2=O)cc1, O=C(N/N=C/c1coc2ccccc2c1=O)c1cc2ccccc2o1 is higher in activity change (PNC), negative = inhibition: 2.64% for the first, 11% for the second.

Compared with C=CCn1c(SCC(=O)/C(C#N)=C(\C)N)nc2sc(C)c(C)c2c1=O, C=CCn1c(SCc2c(C)noc2C)nc2sc3c(c2c1=O)CCC(C)C3 (configuration not stated) is lower in activity change (PNC), negative = inhibition: -7.62% for the first, -26.1% for the second.

First: O=C(/C=C/c1cnc2ccccc2n1)NC1CCCCCC1
Second: O=C(/C=C/NCc1ccc(F)cc1)c1ccccc1
The activity change (PNC), negative = inhibition of the first is lower: -24.3% for the first, -6.98% for the second.

Compared with Cc1nn(Cc2ccc(Cl)cc2)c(Cl)c1/C=N/NC(=O)c1cccnc1, Fc1ccc2c(c1)C(c1cccnc1)=NNC(c1cccs1)=N2 is lower in activity change (PNC), negative = inhibition: 35.8% for the first, 17.9% for the second.

First: NC(=O)COc1ccc2c3c(c(=O)oc2c1)CCCCC3
Second: COC(=O)c1ccc(CSc2nc3ccccc3c(=O)n2-c2cccc(OC)c2)o1
The activity change (PNC), negative = inhibition of the first is lower: -10.3% for the first, 7.85% for the second.

Going from Cc1cccc(C(=O)NC(=S)N2CCN(c3ccc([N+](=O)[O-])cc3)CC2)c1 to O=C(Nn1c(-c2ccccc2)nc2ccccc2c1=O)c1ccc([N+](=O)[O-])cc1, the activity change (PNC), negative = inhibition rises from 8.71% to 38.7%.

Compared with COC(=O)c1ccc(Cc2ccccc2)o1, COCC(C)n1c(SCc2ccc(C(=O)OC)o2)nc2ccccc2c1=O (configuration not stated) is lower in activity change (PNC), negative = inhibition: 13.6% for the first, 1.64% for the second.

Compared with CCOc1ccccc1Nc1nnc(SCc2ccc(C(=O)OC)o2)s1, C=CCn1c(SCc2c(C(=O)OC)sc(N)c2C(=O)OC)nnc1-c1ccc(Cl)cc1 is lower in activity change (PNC), negative = inhibition: 30.2% for the first, 7.94% for the second.

Compared with O=C(CNS(=O)(=O)c1ccccc1)NCC(=O)OCc1ccccc1F, C=CCn1c(SCC(=O)c2ccc(Br)cc2)nnc1C(C)NC(=O)Cc1ccc(OC)cc1 (configuration not stated) is lower in activity change (PNC), negative = inhibition: 26% for the first, 11.4% for the second.

First: COc1ccc(N2C(=O)CC(SC(C)C)C2=O)cc1 (configuration not stated)
Second: COC(=O)C1=C(Nc2ccc(OC)cc2)C=C(C)C(C(=O)OC)C1c1ccc(C)cc1 (configuration not stated)
The activity change (PNC), negative = inhibition of the first is higher: 36.9% for the first, -17.7% for the second.

Compared with CC1(C)C(C=C(Cl)Cl)C1C(=O)N(Cc1ccc(Cl)cc1)C1CCS(=O)(=O)C1 (configuration not stated), CC(=O)c1ccc(NC(=S)NC(=O)CC(C)C)cc1 is lower in activity change (PNC), negative = inhibition: 32.1% for the first, 18.7% for the second.

Work on O=C(NN1C(=O)C2C3C=CC(O3)C2C1=O)c1ccncc1 (configuration not stated) yielded an activity change (PNC), negative = inhibition of 36%.

In the case of COc1cc(OC)cc(C(=O)NC2CCN(C(=O)N3c4ccccc4Sc4ccccc43)CC2)c1, the activity change (PNC), negative = inhibition is reported as -91% (active).
In the case of CNc1nc(Nc2ccc(C)c(Cl)c2)nc(N)c1[N+](=O)[O-], the activity change (PNC), negative = inhibition is reported as -113% (active).
In the case of C=CCn1c(SCc2csc(C)n2)nc2scc(-c3ccc(C)o3)c2c1=O, the activity change (PNC), negative = inhibition is reported as -99.5% (active).
With O=C(CN1CCOCC1)N1CCCc2c1c(=O)oc1ccc(OCc3ccccc3)cc21 the activity change (PNC), negative = inhibition was -90.3% (active).
In the case of COC(=O)c1ccc(CSc2ccc3nnc(-c4ccccc4)n3n2)o1, the activity change (PNC), negative = inhibition is reported as -97.8% (active).
In the case of COC(=O)c1ccc(CSc2ccccc2C)o1, the activity change (PNC), negative = inhibition is reported as -112% (active).
For C=CCn1c(SCc2ccc(Cl)c(Cl)c2)nnc1C(CO)NC(=O)c1ccc(OC)cc1 (configuration not stated), the activity change (PNC), negative = inhibition was -102% (active).
With COC(=O)C1=C(Nc2ccc(C)cc2)C=C(C)C(C(=O)OC)C1c1ccc(F)cc1 (configuration not stated) the activity change (PNC), negative = inhibition was -100% (active).
